Test results reported in PubChem BioAssay (NCATS).
Records with an inconclusive call do not appear. Entries that show only a call come without a potency. Calls of active or inactive are those of the source. Unless noted, calls follow the shape of the dose curve; as a rule, active = well fitted curve in the direction sought with a large enough effect; inconclusive = small, poorly fitted or top-dose-only effect, or another doubt; inactive = no such curve, though single readings can be large; an effect the other way counts as inactive or inconclusive.

Tests used:
[1] = Validation screen for small molecules that induce genotoxicity in human embryonic kidney (HEK293T) cells expressing luciferase-tagged ELG1 (AID 493106); also: potency is read from the fitted curve at half-maximal effect
In short: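 qHTS format; 2,000 HEK293T ELG1-luc cells/well; 23 nL compound via pin tool; 16 hr, 37 °C/5% CO2; ONE-Glo, 30 min RT; luminescence read.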

[2] = biological target: ATPase family AAA domain-containing protein 5 (Homo sapiens) (UniProt Q96QE3); experiment: Validation screen for small molecules that inhibit ELG1-dependent DNA repair in human embryonic kidney (HEK293T) cells expressing luciferase-tagged ELG1 (AID 493107); also: nearly all actives have a fitted effect of over 70% in size; also: potency is read from the fitted curve at half-maximal effect
In short: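 ELG1-luciferase HEK293T reporter; 5-fluorouridine + compound/DMSO, 16 hr, 37 °C, 5% CO2; ONE-Glo 30 min RT; luminescence read, qHTS format.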

[3] = qHTS for Inhibitors of Cell Surface uPA Generation: Validation Assay (AID 493164);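 also: RAW 264.7 macrophage cells exposed to compound for 18 h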
In short: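 Compounds are titrated over seven points (2.45 nM–38.3 uM final) onto pre-plated RAW 264.7 cells and incubated for 18 h. Retained intracellular ATP, measured with ATP-Lite, indicates blocked lethal factor entry.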

[4] = biological target: Phosphoglycerate kinase, glycosomal (Trypanosoma brucei brucei) (UniProt P07378); experiment: qHTS Validation Assay to Find Inhibitors of Phosphoglycerate Kinase (AID 504547); also: potency is read from the fitted curve at half-maximal effect
In short: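 In TEA buffer (100mM, pH 7.6) containing 5mM MgCl2 and 0.01% Tween-20, the GAPDH-coupled PGK reaction proceeded for 60 minutes at room temperature before a single luminescence reading using Kinase-Glo Plus.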

[5] = biological target: phosphoglycerate mutase (Leishmania major) (UniProt Q4Q090); experiment: qHTS Validation Assay to Find Inhibitors of Phosphoglycerate Mutase (AID 504548); settings: Potency: inhibition qHTS; also: potency is read from the fitted curve at half-maximal effect
In short: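 Inhibition of L. major PGAM was assessed by Kinase-GloPlus luminescence following a 45-minute room-temperature reaction with enzyme at 1.25nM final.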

[6] = biological target: Ubiquitin carboxyl-terminal hydrolase 1 (Homo sapiens) (UniProt O94782); experiment: Inhibitors of USP1/UAF1: Pilot qHTS (AID 504865); also: nearly all actives have a fitted effect of over 35% in size; also: potency is read from the fitted curve at half-maximal effect
In short: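 1nM USP1/UAF1 + cpd, 15 min RT; start w/ Ub-Rho 150nM final; kinetic FL 480/540 nm, 6 reads q60 s. Buffer 50mM HEPES pH 7.8, 0.5mM EDTA, 1mM TCEP, 0.01% Tween-20, 0.1 mg/ml BSA.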

[7] = biological target: Peptidyl-prolyl cis-trans isomerase NIMA-interacting 1 (Homo sapiens) (UniProt Q13526); experiment: qHTS Validation Assay to Find Inhibitors of Pin1 (AID 504536; active = well fitted inhibition curve with a large enough effect in the polarisation, with a control signal flat, not every such curve was filed as active; the % refers to the polarisation)
In short: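 Fluorescence polarization competition: compounds (titration) displace HiFluor-488-labeled Pin1-1b peptide from Pin1 (0.3 uM final) in pH 7.5 HEPES buffer with DTT, 10 min at room temperature; %Activity normalized to no-enzyme wells, curves fitted.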

[8] = qHTS for Inhibitors of ATXN expression: Validation of Cytotoxic Assay (AID 588349)
In short: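 Cytotoxicity counter-screen: HEK293 cells exposed to compound titrations, 72 hr, 37 degrees C. Read-out is intracellular ATP (CellTiter Glo luminescence) as a viability measure.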

[9] = qHTS for Inhibitors of ATXN expression: Validation (AID 588378); also: nearly all actives have a fitted effect of over 75% in size; also: potency is read from the fitted curve at half-maximal effect
In short: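 Cells: HEK293-ATXN2-FFLuc, phenol-red free DMEM, 2 h attachment. Compound pin-transfer, 24 h, 37 degrees C, 5% CO2. CellTiter-Fluor 30 min, Ex405/Em525; Bright-Glo 5 min, luminescence 2 s exposure.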

[10] = biological target: Thyrotropin-releasing hormone receptor (Homo sapiens) (UniProt P34981); experiment: qHTS for Small Molecule Agonists and Allosteric Enhancers of Human TRH Receptor: Validation Screen for Agonists (AID 493127;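 active = calcium activation more than 3 SD above the typical response in the agonist read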;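 also: intracellular calcium rise by fluo-8 fluorescence before TRH EC20 addition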); settings: TRH receptor agonist cell assay; at 2 µM; stronger effect = higher value
In short: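 Read-out: intracellular calcium release measured kinetically by FDSS (fluo-8, ex 480/em 530 nm), 1 reading/s after a 10-cycle baseline. TRHR cells, 2000/well, cultured 18 h at 33.5C, dye-loaded at room temp. Compound-evoked positive calcium signal flags agonists.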

[11] = Nrf2 qHTS screen for inhibitors: Validation (AID 493153; active = well fitted inhibition curve with a large enough effect in the main read-out, with a control signal flat, not every such curve was filed as active); settings: Potency: luciferase luminescence; viability change: measured here: cytotoxicity max response
In short: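 Concentration-response test in A549 ARE_Fluc reporter cells (5% FBS OPTI-MEM), compound exposure 18-24 h at 37°C, 5% CO2. Cell viability measured first by CellTiter-Fluor fluorescence; ARE-driven luciferase luminescence then measured as Nrf2 activity.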

[12] = Validation screen for small molecules that induce DNA re-replication in SW480 colon adenocarcinoma cells (AID 504364); also: potency is read from the fitted curve at half-maximal effect
In short: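 Read-out: total Hoechst intensity of nuclei by fluorescence scanning imager; hits raise the fraction of nuclei with elevated DNA content. Cells received compound for 48 hr at 37 C before a 40 min stain.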

[13] = biological target: DNA dC->dU-editing enzyme APOBEC-3G (Homo sapiens) (UniProt Q9HC16); experiment: qHTS for inhibitors of Vif-A3G interactions: Validation (AID 588379); also: potency is read from the fitted curve at half-maximal effect
In short: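 Yellow fluorescence (Ex 488, Em 500-530) of Vif-coexpressing HeLa A3G-eYFP cells, scanned by Acumen cytometer, reports blocked A3G degradation. Cells plated at 700/well overnight at 37 deg C before compound addition, then a further overnight compound incubation at 37 deg C.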

[14] = biological target: Galactokinase (Homo sapiens) (UniProt P51570); experiment: qHTS Validation Assay for Inhibitors of Human Galactokinase (GALK) (AID 493189)
In short: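 Luminescence from leftover ATP (Kinase-Glo Plus, 10 min) served as read-out after a 1 h room-temperature reaction of 5 nM GALK, 100 uM galactose and 35 uM ATP at pH8.0.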

[15] = biological target: Estrogen receptor (Homo sapiens) (UniProt P03372); experiment: qHTS assay for small molecule antagonists of estrogen receptor alpha signaling (AID 588513; active = well fitted curve in the direction sought with a large enough effect in the signal ratio, with a control signal flat, not every such curve was filed as active; the % refers to the signal ratio)
In short: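 Beta-lactamase reporter, antagonist mode, HEK 293 GripTite cells; 0.5nM E2 stimulus, 18 h, 37 C; CCF4 dye 2 h RT; fluorescence. IC50 and efficacy from Hill fits, normalized to E2 and DMSO.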

[16] = biological target: Estrogen receptor (Homo sapiens) (UniProt P03372); experiment: qHTS assay for small molecule agonists of estrogen receptor alpha signaling (AID 588514; calls by dose curve; also: nearly all actives have a fitted effect of over 70% in size)
In short: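 Read-out: CCF4 fluorescence from a beta-lactamase reporter in ER-alpha-UAS-bla HEK 293 cells after 18 hrs of compound exposure at 37 C. Normalized to 20 nM 17-beta-estradiol (100%) and DMSO (0%).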

[17] = biological target: Bile acid receptor (Homo sapiens) (UniProt Q96RI1); experiment: qHTS assay for small molecule antagonists of farnesoid X receptor signaling (AID 588526; calls by dose curve)
In short: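 Concentration-response titrations were fitted to the Hill equation for half-maximal inhibition and maximal response, with data normalised to 50 uM chenodeoxycholic acid and DMSO control wells. Cells: FXR-UAS-bla HEK293T, dialyzed FBS.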

Galactokinase (Homo sapiens), sequence (P51570 whole entry, looked up): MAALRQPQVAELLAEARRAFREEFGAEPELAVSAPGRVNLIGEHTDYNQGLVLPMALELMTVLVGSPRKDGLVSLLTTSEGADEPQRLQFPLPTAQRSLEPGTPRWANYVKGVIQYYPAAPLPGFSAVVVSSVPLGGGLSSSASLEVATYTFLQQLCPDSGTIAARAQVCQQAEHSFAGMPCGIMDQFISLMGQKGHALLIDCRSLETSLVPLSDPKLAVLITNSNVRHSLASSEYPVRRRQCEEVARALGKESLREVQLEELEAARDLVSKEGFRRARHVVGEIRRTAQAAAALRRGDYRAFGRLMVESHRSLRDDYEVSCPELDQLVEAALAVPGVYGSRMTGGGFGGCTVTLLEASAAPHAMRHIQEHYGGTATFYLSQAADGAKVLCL
Phosphoglycerate kinase, glycosomal (Trypanosoma brucei brucei), sequence (P07378 whole entry, looked up): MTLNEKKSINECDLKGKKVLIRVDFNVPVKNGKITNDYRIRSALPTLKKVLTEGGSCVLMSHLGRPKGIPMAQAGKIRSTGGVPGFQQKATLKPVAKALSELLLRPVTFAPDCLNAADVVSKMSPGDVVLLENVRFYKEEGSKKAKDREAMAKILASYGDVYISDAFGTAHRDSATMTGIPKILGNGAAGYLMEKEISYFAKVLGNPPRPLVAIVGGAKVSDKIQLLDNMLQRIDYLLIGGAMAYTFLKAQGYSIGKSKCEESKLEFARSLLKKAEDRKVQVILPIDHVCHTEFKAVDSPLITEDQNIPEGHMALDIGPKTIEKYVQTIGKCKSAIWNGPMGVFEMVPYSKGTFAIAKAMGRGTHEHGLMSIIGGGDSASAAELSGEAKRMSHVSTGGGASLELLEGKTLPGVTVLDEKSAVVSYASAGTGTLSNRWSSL
ATPase family AAA domain-containing protein 5 (Homo sapiens), sequence (Q96QE3 whole entry, looked up, the tested form may be a part): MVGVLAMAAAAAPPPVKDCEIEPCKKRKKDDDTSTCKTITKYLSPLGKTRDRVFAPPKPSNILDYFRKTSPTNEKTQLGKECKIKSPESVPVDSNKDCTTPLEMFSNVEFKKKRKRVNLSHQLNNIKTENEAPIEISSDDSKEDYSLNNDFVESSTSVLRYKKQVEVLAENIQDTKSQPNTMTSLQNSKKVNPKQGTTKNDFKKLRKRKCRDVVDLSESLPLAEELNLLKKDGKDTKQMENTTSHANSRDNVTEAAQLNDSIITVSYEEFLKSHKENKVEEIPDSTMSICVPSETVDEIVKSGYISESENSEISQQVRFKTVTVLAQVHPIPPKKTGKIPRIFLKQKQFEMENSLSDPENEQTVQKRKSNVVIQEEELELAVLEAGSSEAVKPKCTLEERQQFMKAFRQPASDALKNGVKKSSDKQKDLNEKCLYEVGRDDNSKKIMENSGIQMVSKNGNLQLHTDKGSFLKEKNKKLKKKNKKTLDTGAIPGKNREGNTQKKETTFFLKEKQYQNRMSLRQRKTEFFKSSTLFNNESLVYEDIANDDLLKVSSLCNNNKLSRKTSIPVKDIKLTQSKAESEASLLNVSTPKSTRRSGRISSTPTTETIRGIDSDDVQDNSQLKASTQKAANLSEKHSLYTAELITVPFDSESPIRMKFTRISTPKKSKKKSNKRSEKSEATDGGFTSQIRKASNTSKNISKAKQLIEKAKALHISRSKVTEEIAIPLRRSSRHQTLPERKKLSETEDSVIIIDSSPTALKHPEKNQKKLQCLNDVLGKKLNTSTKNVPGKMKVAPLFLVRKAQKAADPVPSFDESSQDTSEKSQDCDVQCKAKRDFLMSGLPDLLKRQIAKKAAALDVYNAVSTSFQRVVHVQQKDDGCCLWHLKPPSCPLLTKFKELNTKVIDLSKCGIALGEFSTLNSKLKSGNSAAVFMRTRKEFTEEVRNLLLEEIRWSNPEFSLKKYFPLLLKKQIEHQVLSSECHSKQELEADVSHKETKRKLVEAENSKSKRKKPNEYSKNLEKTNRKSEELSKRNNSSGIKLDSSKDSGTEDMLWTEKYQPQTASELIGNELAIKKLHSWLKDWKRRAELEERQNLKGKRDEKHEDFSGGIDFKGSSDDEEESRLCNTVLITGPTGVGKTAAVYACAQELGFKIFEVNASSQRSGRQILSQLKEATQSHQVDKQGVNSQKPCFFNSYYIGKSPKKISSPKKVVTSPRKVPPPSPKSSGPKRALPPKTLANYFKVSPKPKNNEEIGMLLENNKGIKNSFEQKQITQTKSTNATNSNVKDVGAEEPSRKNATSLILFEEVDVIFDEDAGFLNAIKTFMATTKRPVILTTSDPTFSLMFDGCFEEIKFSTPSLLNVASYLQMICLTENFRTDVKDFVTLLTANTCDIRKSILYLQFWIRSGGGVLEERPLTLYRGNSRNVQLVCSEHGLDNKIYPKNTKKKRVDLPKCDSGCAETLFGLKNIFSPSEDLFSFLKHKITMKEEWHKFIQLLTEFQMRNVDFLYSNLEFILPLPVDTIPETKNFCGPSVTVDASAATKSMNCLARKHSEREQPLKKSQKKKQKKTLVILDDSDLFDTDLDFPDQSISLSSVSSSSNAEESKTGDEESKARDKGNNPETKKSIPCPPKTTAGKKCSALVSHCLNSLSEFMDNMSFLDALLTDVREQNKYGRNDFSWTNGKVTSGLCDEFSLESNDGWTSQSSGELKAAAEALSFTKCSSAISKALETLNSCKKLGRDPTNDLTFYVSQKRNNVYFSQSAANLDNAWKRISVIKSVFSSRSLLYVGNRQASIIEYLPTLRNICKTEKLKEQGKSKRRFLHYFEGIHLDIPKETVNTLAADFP
Peptidyl-prolyl cis-trans isomerase NIMA-interacting 1 (Homo sapiens), sequence (Q13526 whole entry, looked up): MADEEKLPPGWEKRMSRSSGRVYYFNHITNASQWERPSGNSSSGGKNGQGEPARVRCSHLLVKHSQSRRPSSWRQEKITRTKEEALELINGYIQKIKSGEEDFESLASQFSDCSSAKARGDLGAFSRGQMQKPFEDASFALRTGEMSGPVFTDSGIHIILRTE
Thyrotropin-releasing hormone receptor (Homo sapiens), sequence (P34981 whole entry, looked up): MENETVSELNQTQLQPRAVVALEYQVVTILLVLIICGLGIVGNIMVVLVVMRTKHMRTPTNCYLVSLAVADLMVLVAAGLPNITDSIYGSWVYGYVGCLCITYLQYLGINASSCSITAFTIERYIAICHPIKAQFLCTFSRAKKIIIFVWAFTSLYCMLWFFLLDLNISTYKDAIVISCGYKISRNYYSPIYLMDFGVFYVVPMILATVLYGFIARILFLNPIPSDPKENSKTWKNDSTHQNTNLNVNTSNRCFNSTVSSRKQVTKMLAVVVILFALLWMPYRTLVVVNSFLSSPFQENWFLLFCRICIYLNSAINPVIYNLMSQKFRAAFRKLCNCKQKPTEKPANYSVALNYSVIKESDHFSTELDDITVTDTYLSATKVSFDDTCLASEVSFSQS
Ubiquitin carboxyl-terminal hydrolase 1 (Homo sapiens), sequence (O94782 whole entry, looked up): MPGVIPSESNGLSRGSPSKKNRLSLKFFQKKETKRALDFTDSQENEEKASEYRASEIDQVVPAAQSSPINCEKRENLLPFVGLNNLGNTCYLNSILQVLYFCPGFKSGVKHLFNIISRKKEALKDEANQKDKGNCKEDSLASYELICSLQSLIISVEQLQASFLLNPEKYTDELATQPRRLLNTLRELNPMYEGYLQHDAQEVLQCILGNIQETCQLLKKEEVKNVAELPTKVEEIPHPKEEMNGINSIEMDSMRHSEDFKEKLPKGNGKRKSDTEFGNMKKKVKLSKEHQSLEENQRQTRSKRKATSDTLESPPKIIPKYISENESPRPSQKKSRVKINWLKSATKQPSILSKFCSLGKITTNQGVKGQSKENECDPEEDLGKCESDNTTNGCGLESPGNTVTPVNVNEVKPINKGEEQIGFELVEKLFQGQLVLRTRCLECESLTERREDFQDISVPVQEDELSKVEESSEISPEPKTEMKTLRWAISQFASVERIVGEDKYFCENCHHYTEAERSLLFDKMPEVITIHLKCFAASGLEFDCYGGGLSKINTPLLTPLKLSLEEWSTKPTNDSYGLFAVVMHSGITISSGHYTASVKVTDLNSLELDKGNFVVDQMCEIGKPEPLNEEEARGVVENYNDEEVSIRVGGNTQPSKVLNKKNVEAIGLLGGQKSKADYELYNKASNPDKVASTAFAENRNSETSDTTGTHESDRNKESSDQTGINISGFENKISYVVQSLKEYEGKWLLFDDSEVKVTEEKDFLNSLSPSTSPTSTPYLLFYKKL
DNA dC->dU-editing enzyme APOBEC-3G (Homo sapiens), sequence (Q9HC16 whole entry, looked up): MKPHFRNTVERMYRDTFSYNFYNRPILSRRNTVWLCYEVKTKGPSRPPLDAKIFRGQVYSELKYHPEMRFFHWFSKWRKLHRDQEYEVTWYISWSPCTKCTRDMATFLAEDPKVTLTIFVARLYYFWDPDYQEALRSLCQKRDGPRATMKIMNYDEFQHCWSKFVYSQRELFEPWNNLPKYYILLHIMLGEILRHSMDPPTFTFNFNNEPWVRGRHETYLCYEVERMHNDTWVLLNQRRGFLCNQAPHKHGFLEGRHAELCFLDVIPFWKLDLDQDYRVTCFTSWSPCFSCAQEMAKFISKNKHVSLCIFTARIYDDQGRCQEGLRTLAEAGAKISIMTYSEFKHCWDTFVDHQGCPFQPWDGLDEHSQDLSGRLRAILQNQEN
phosphoglycerate mutase (Leishmania major), sequence (Q4Q090 1-553): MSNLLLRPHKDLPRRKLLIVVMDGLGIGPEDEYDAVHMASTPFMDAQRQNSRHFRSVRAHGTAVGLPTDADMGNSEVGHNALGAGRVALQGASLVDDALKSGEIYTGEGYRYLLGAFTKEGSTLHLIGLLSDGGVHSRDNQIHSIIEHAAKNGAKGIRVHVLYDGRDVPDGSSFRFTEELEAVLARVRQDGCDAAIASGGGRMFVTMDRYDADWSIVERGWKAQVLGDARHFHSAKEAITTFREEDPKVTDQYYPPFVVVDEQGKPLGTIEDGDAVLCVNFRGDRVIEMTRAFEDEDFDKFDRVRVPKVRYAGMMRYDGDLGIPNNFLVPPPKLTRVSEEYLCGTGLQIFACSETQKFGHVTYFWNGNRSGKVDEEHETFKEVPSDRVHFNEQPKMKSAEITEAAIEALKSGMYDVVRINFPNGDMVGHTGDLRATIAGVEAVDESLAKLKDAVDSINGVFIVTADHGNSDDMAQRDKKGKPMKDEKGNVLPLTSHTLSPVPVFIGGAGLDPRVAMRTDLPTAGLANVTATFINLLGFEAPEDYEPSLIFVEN

Row | SMILES | Potency [1] | Potency [2] | outcome [3] | Potency [4] | Potency [5] | Potency [6] | Potency [7] | Potency [8] | Potency [9] | activation [10] | Potency [11] | viability change [11] [%] | Potency [12] | Potency [13] | Potency [14] | outcome [15] | Potency [16] | outcome [17]
1 | N#C/C(=C\c1ccc(-c2cc(Cl)ccc2Cl)o1)C(=O)Nc1cccc2ncccc12 | inactive | 16.4 µM (active) | inactive | inactive | inactive | 15.8 µM (active) |  |  |  |  |  |  |  |  |  |  |  | 
2 | NCC1OC(O[C@H]2[C@H](O)[C@@H](OC3C(O)C(N)CC(N)C3OC3OC(CO)C(O)C(O)C3N)O[C@@H]2CO)C(N)C(O)C1O (some centres undefined) | inactive | inactive | inactive | inactive | inactive |  | inactive | inactive | inactive |  |  |  |  |  |  |  |  | 
3 | Cc1ccc(O)c(N=Nc2ccccc2)n1 | 2.59 µM (active) |  | inactive | 10.7 µM (active) | 10.7 µM (active) |  | inactive |  |  | 0.875% (inactive) | inactive | 0.002 | inactive | 10.6 µM (active) |  |  |  | 
4 | CCCn1c(=O)c2[nH]c(-c3ccc(OCC(=O)NCCN)cc3)nc2n(CCC)c1=O | inactive |  | inactive | inactive | inactive | inactive | inactive |  | inactive | 0.688% (inactive) | inactive | 10.5 | inactive |  | inactive |  |  | 
5 | CCCCCCCCc1ccc(-c2ccc(C(=O)O)cc2)cc1 | inactive | inactive | inactive | inactive | inactive | 50.1 µM (active) |  | inactive | inactive |  |  |  |  |  |  |  |  | 
6 | S=C(S)OC1CC2CC1C1CCCC21 (centres undefined) | inactive |  | inactive | inactive | inactive | inactive | inactive | inactive |  | 0.125% (inactive) | inactive | 5.78 | inactive |  | inactive |  |  | 
7 | O=S(=O)(c1cccc2c(I)cccc12)N1CCCNCC1 | inactive |  | inactive | inactive | inactive | inactive | inactive |  | 12.6 µM (active) | 2.06% (inactive) | inactive | 12.3 | inactive |  | inactive |  |  | 
8 | C[N+](C)(C)CCOP(=O)(O)OP(=O)([O-])OC[C@H]1O[C@@H](n2ccc(N)nc2=O)[C@H](O)[C@@H]1O | inactive | inactive | inactive | inactive | inactive | inactive |  |  | inactive |  |  |  |  |  |  |  |  | 
9 | C#CCN1C(C)=C(C(=O)OC)C(c2cccc([N+](=O)[O-])c2)C(C(=O)OCC)=C1C (centres undefined) | inactive |  | inactive | inactive | inactive |  | inactive | inactive | inactive | -10.2% (inactive) | inactive | -0.517 | inactive |  | inactive |  |  | 
10 | Oc1cc(O)cc(/C=C/c2ccc(O)c(O)c2)c1 | 3.66 µM (active) |  | inactive | 23.9 µM (active) | inactive | inactive | inactive |  | inactive | 0.938% (inactive) |  |  | inactive |  | inactive |  |  | 
11 | N#C/C(=C\c1c[nH]c2ccccc12)C(=O)c1ccc(O)c(O)c1 | inactive |  | inactive |  | inactive | inactive |  | inactive | inactive | 0.438% (inactive) | inactive | -8.11 |  |  | inactive |  |  | 
12 | OC[C@H]1O[C@@H](n2cnc3c(Nc4ccccc4)ncnc32)[C@H](O)[C@@H]1O | 9.2 µM (active) | inactive | inactive | inactive | inactive | inactive | inactive |  | inactive |  |  |  |  |  |  |  |  | 
13 | COc1ccc(NC(=O)/C=C/c2ccc(Cl)cc2)cc1 | 2.59 µM (active) |  | inactive |  |  |  | inactive |  | inactive | 1.19% (inactive) | inactive | -1.36 | inactive |  | inactive |  |  | 
14 | CCN1/C(=C/C(C)=O)Sc2ccc(OC)cc21 | inactive |  | inactive | inactive | inactive | inactive | inactive | inactive |  | -4.31% (inactive) | inactive | -5.53 | inactive |  | inactive |  |  | 
15 | CCCCCCCCCCCCCCCC(=O)NCC(COP(=O)([O-])OCC[N+](C)(C)C)OCC (centres undefined) | 18.3 µM (active) |  | inactive | inactive | inactive | 79.4 µM (active) | inactive |  |  | 0.812% (inactive) | inactive | 10.8 |  |  | inactive |  |  | 
16 | COc1ccccc1N1CCN(CCCCNS(=O)(=O)c2cccc3c(N(C)C)cccc23)CC1 | inactive |  | inactive | inactive | inactive | inactive |  |  |  | -3.25% (inactive) |  |  | 14.6 µM (active) |  | inactive |  |  | 
17 | O=C(O)[C@@H]1C[C@@H](C(=O)O)N1 | inactive |  | inactive | inactive | inactive | inactive |  |  | inactive | 1.06% (inactive) | inactive | 2.33 | inactive | inactive | inactive |  |  | 
18 | O=C(Nc1ccccc1)c1cc([N+](=O)[O-])ccc1Cl | inactive |  | inactive | inactive | inactive | inactive | inactive |  | inactive | 0.375% (inactive) | inactive | -4.87 |  | inactive | inactive | inactive | inactive | inactive
19 | NC[C@@H]1O[C@H](C23CC4CC(CC(C4)C2)C3)Cc2c1ccc(O)c2O | inactive |  | inactive | inactive | inactive | inactive | inactive |  | 20 µM (active) | 8.12% (inactive) | inactive | 3.16 | inactive |  | inactive |  |  | 
20 | Cn1ncc(S(=O)(=O)Cc2ccccc2)c(Br)c1=O | inactive | inactive |  | inactive | inactive | 12.6 µM (active) | inactive |  |  |  |  |  |  |  |  |  |  | 
